# In PubChem BioAssay AID1159580 (chemical genetic matrix, 2015):
# “And” between values parts separate entries of the source, which are not always exact repeats. Equal values may be shown once. The campaign covered roughly 5,500 compounds. About 2,000 (36%) were called active. About 18% were inconclusive and are not listed. This is one part of the list. Unmarked numbers belong to inactive results. Rule as the data show it: active = normalized growth mostly below about 0.91 (no sharp cut-off); inconclusive = no clear call, values can overlap the other calls; inactive = mostly above about 0.92.
# Assay: chemical genetic growth profiling, strain panel (AID 1159580);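 also: tested at 20 µM; growth read once vehicle control cultures reached saturation at 30 °C; 1 = growth at the plate median or of vehicle wells; lower values mean less growth of the strain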
# Conditions: S. cerevisiae deletion strains, growth OD
smiles,measurement,setting,value
COC(=O)[C@@]1(C)CCC[C@]2(C)c3ccc(O)c(C(C)C)c3CCC12 (stereo not given in full),normalized growth,"locus YAL021C, strain ccr4, stronger effect = lower value",1.08
same,normalized growth,"locus YAL026C, strain drs2, stronger effect = lower value",0.929
same,normalized growth,"locus YAL030W, strain snc1, stronger effect = lower value",0.85 (active)
same,normalized growth,"locus YBL061C, strain skt5, stronger effect = lower value",0.617 (active)
same,normalized growth,"locus YBR009C, strain hhf1, stronger effect = lower value",0.364 (active)
same,normalized growth,"locus YBR021W, strain FUR4, stronger effect = lower value",0.646 (active)
same,normalized growth,"locus YBR023C, strain chs3, stronger effect = lower value",0.793 (active)
same,normalized growth,"locus YBR171W, strain sec66, stronger effect = lower value",0.946
same,normalized growth,"locus YBR229C, strain ROT2, stronger effect = lower value",0.875 (active)
same,normalized growth,"locus YBR231C, strain swc5, stronger effect = lower value",0.705 (active)
same,normalized growth,"locus YBR279W, strain paf1, stronger effect = lower value",0.941
same,normalized growth,"locus YCL011C, strain gbp2, stronger effect = lower value",0.652 (active)
same,normalized growth,"locus YCL016C, strain dcc1, stronger effect = lower value",0.847 (active)
same,normalized growth,"locus YCL029C, strain bik1, stronger effect = lower value",0.804 (active)
same,normalized growth,"locus YCL069W, strain vba3, stronger effect = lower value",0.977
same,normalized growth,"locus YCR088W, strain abp1, stronger effect = lower value",0.971
same,normalized growth,"locus YDL005C, strain med2, stronger effect = lower value",0.944
same,normalized growth,"locus YDL035C, strain GPR1, stronger effect = lower value",0.912
same,normalized growth,"locus YDL040C, strain nat1, stronger effect = lower value",0.928 (active)
same,normalized growth,"locus YDL074C, strain BRE1, stronger effect = lower value",0.174 (active)
same,normalized growth,"locus YDL101C, strain DUN1, stronger effect = lower value",0.894 (active)
same,normalized growth,"locus YDL185W, strain tfp1, stronger effect = lower value",0.956
same,normalized growth,"locus YDL192W, strain arf1, stronger effect = lower value",0.344 (active)
same,normalized growth,"locus YDR001C, strain nth1, stronger effect = lower value",0.978
same,normalized growth,"locus YDR069C, strain doa4, stronger effect = lower value",0.89 (active)
same,normalized growth,"locus YDR101C, strain arx1, stronger effect = lower value",0.782 (active)
same,normalized growth,"locus YDR137W, strain rgp1, stronger effect = lower value",0.134 (active)
same,normalized growth,"locus YDR159W, strain sac3, stronger effect = lower value",0.29 (active)
same,normalized growth,"locus YDR162C, strain NBP2, stronger effect = lower value",0.595 (active)
same,normalized growth,"locus YDR195W, strain ref2",0.189 (active)
same,normalized growth,"locus YDR297W, strain sur2, stronger effect = lower value",0.566 (active)
same,normalized growth,"locus YDR318W, strain mcm21, stronger effect = lower value",0.788 (active)
same,normalized growth,"locus YDR334W, strain swr1, stronger effect = lower value",0.998
same,normalized growth,"locus YDR335W, strain msn5, stronger effect = lower value",0.965
same,normalized growth,"locus YDR388W, stronger effect = lower value",0.942
same,normalized growth,"locus YDR392W, strain spt3, stronger effect = lower value",0.283 (active)
same,normalized growth,"locus YDR502C, strain sam2, stronger effect = lower value",0.773 (active)
same,normalized growth,"locus YEL003W, strain gim4, stronger effect = lower value",0.929
same,normalized growth,"locus YEL037C, strain rad23, stronger effect = lower value",0.988
same,normalized growth,"locus YEL061C, strain CIN8 (second series), stronger effect = lower value",0.981
same,normalized growth,"locus YEL061C, strain CIN8, stronger effect = lower value",0.803 (active)
same,normalized growth,"locus YER015W, strain faa2, stronger effect = lower value",0.793 (active)
same,normalized growth,"locus YER016W, strain bim1, stronger effect = lower value",0.825 (active)
same,normalized growth,"locus YER110C, stronger effect = lower value",1
same,normalized growth,"locus YER111C, strain swi4, stronger effect = lower value",0.995
same,normalized growth,"locus YER155C, strain BEM2 (second series), stronger effect = lower value",0.891
same,normalized growth,"locus YER155C, strain BEM2, stronger effect = lower value",0.128 (active)
same,normalized growth,"locus YER167W, strain BCK2, stronger effect = lower value",0.796 (active)
same,normalized growth,"locus YFR010W, strain ubp6, stronger effect = lower value",0.952
same,normalized growth,"locus YGL078C, strain dbp3, stronger effect = lower value",0.935
same,normalized growth,"locus YGL086W, strain mad1, stronger effect = lower value",0.729 (active)
same,normalized growth,"locus YGL167C, strain pmr1, stronger effect = lower value",0.374 (active)
same,normalized growth,"locus YGL173C, strain kem1, stronger effect = lower value",0.832 (active)
same,normalized growth,"locus YGL227W, strain vid30, stronger effect = lower value",0.97
same,normalized growth,"locus YGL240W, strain doc1, stronger effect = lower value",0.772 (active)
same,normalized growth,"locus YGL248W, strain PDE1, stronger effect = lower value",0.828 (active)
same,normalized growth,"locus YGL253W, strain hxk2, stronger effect = lower value",0.951
same,normalized growth,"locus YGR135W, strain pre9, stronger effect = lower value",0.957
same,normalized growth,"locus YGR252W, strain gcn5, stronger effect = lower value",0.781
same,normalized growth,"locus YHR013C, strain ard1, stronger effect = lower value",1.01
same,normalized growth,"locus YHR027C, strain rpn1, stronger effect = lower value",0.499 (active)
same,normalized growth,"locus YHR030C, strain SLT2, stronger effect = lower value",0.493 (active) and 0.19 (active)
same,normalized growth,"locus YHR079C, strain IRE1 (second series), stronger effect = lower value",0.927
same,normalized growth,"locus YHR079C, strain IRE1, stronger effect = lower value",0.502 (active)
same,normalized growth,"locus YHR094C, strain hxt1, stronger effect = lower value",0.897 (active)
same,normalized growth,"locus YHR129C, strain ARP1, stronger effect = lower value",0.518 (active)
same,normalized growth,"locus YHR142W, strain chs7, stronger effect = lower value",0.875 (active)
same,normalized growth,"locus YHR200W, strain rpn10, stronger effect = lower value",0.871 (active)
same,normalized growth,"locus YIL066C, strain RNR3, stronger effect = lower value",0.65 (active)
same,normalized growth,"locus YIL073C, strain SPO22, stronger effect = lower value",1.07
same,normalized growth,"locus YIL125W, strain kgd1, stronger effect = lower value",0.693 (active)
same,normalized growth,"locus YIR030C, strain dcg1, stronger effect = lower value",0.954
same,normalized growth,"locus YJL092W, strain hpr5, stronger effect = lower value",0.979
same,normalized growth,"locus YJL095W, strain BCK1 (second series), stronger effect = lower value",0.689 (active)
same,normalized growth,"locus YJL095W, strain BCK1, stronger effect = lower value",0.277 (active) and 0.318 (active)
same,normalized growth,"locus YJL115W, strain asf1, stronger effect = lower value",0.976
same,normalized growth,"locus YJL129C, strain trk1, stronger effect = lower value",0.593 (active)
same,normalized growth,"locus YJL134W, strain LCB3, stronger effect = lower value",0.815 (active)
same,normalized growth,"locus YJL154C, strain vps35, stronger effect = lower value",0.981
same,normalized growth,"locus YJL164C, strain tpk1, stronger effect = lower value",0.78 (active)
same,normalized growth,"locus YJL166W, strain qcr8, stronger effect = lower value",0.563 (active)
same,normalized growth,"locus YJL168C, strain set2, stronger effect = lower value",1
same,normalized growth,"locus YJL187C, strain SWE1 (second series), stronger effect = lower value",0.638 (active)
same,normalized growth,"locus YJL187C, strain SWE1, stronger effect = lower value",0.73 (active)
same,normalized growth,"locus YJR043C, strain POL32, stronger effect = lower value",0.955
